In the library only some 15% were active in any assay of this set; here they are far more common.
Pf growth 96h: P. falciparum growth inhibition at 96 hours | P. falciparum luciferase reporter growth, 96 h | 320,000 compounds, 6.9% hits | Potency, µM (doses to about 28.7 µM), for the others: at the highest dose activity change, negative = inhibition, actives largely listed as inhibitors; also: potency is read from the fitted curve at half-maximal effect; % is scaled to controls: 0 for no effect and ±100 for the full control effect
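Erythrocytes infected with luciferase-expressing P. falciparum were dispensed at 2% hematocrit and 0.05% parasitemia (final), then incubated with compounds 96 hours at 37 C in 5% CO2. Luminescence after detection reagent addition reported growth.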
HCV inh: blocks hepatitis C virus; Huh7.5.1 HCVcc-Cre infection, luciferase reporter, 44 h; 340,000 compounds, 3.4% hits; AID 651820; Potency, µM (series often up to 41.8 µM), inactives show at the top dose activity change, negative = inhibition, most hits filed as inhibitors; also: potency is read from the fitted curve at half-maximal effect; % is scaled to controls: 0 for no effect and ±100 for the full control effect
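After 44 h co-culture of compound, cells and HCVcc-Cre (~0.5 moi), substrate is added for 15 min at room temperature and luciferase measured over 15 sec. Cells were seeded at 1,000/well and pre-cultured 4 h.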
SARS PLpro yeast: SARS-CoV PLP inhibition in yeast; S. cerevisiae expressing SARS-CoV PLpro, growth rescue; Potency, µM (highest dose often 32.9 µM), inactives show at the top dose activity, positive = growth rescue, actives largely listed as activators; 330,000 compounds, 0.19% hits; AID 485353; calls by dose curve; also: potency is read from the fitted curve at half-maximal effect; 0% is about no effect; nearly all actives have a fitted effect of over 55% in size
HCMV antiviral: blocks human cytomegalovirus replication. HFF cells, HCMV-luciferase reporter, 72 h; stronger effect = lower value. activity change, negative = inhibition, % at 57.5 µM. 410,000 compounds, 4.5% hits. AID 1259415; in the data active = activity change below about -60%; inconclusive = no clear call, values can overlap the other calls; inactive = above about -39%; also: % is scaled to controls: 0 for no effect and ±100 for the full control effect
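After 16 h attachment at 37C, HFF cells received test compound and HCMV-luciferase (1 PFU/cell); reporter luminescence read 72 h later, data normalized against buffer-only and known inhibitor Salinomycin.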
Sm TGR block: inhibitors of Schistosoma mansoni thioredoxin glutathione reductase; Potency, µM (top dose mostly 114 µM), for inactives: at the top dose activity change, negative = inhibition, hits mostly inhibitors; Q962Y6; AID 485364; purified TGR, DTNB reduction, TNB absorbance 405 nm; 360,000 compounds, 3% hits; also: potency is read from the fitted curve at half-maximal effect; % is scaled to controls: 0 for no effect and ±100 for the full control effect; nearly all actives have a fitted effect of over 60% in size
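Kinetic colorimetric format: TGR-catalysed, NADPH-driven DTNB reduction monitored via TNB absorbance. Enzyme dispensed at 20 nM; compound exposure 15 min at room temperature before reaction start.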
Pf growth 48h: inhibits P. falciparum growth in the first generation, 48 h; AID 504832; P. falciparum luciferase growth in erythrocytes, 48 h; 310,000 compounds, 5.9% hits; Potency, µM (series often up to 28.7 µM), for inactives: top-dose activity change, negative = inhibition, usual class: inhibitors; also: potency is read from the fitted curve at half-maximal effect; % is scaled to controls: 0 for no effect and ±100 for the full control effect
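Cell-based growth assay: transgenic P. falciparum expressing firefly luciferase, cultured in red cells within RPMI 1640 containing 0.5% w/v Albumax, 24 mM bicarbonate and gentamycin. A drop in luciferase activity indicates inhibition.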
The depositor's hits bear a star; u = inconclusive; x = not tested or not shown. Unless noted, calls follow the shape of the dose curve; as a rule, active = well fitted curve in the direction sought with a large enough effect; inconclusive = small, poorly fitted or top-dose-only effect, or another doubt; inactive = no such curve, though single readings can be large; an effect the other way counts as inactive or inconclusive.

SMILES | Pf growth 96h | HCV inh | SARS PLpro yeast | HCMV antiviral | Sm TGR block | Pf growth 48h
CCCC(=O)Nc1ccc(S(=O)(=O)N2CCCC2)cc1 | x | 8.7% | 0.6% | 60.7 | -6.9% | 24.4%
Cc1ccc(CNC(=O)c2ccc(CSCc3ccc(Cl)cc3)o2)cc1 | x | x | x | 25.0 | 39.8µM* | x
CNCc1ccccc1OCc1ccc(F)cc1 | 18.4% | 7.3% | 0.1% | 9.5 | -1.2% | -5.6%
O=C(CCC(=O)c1ccc(Cl)cc1)OCc1nc2ccsc2c(=O)[nH]1 | 19.3% | 17.3% | 13.9% | -12.9 | -22.2% | 1.4%
N#Cc1ccccc1Oc1ccc(S(=O)(=O)N2CCCCC2)cn1 | 44.8% | -7.3% | -4.2% | 9.9 | 7.5% | 11.1%
Cc1ccc(NC(=O)c2cc(N3C(=O)C4CC=CCC4C3=O)ccc2N2CCCCC2)cc1 (stereo not given) | 14.7µM* | u | 2.2% | -8.4 | 5.4% | 4.6%
CC(C)(C)c1ccc(S(=O)(=O)N2CCC(Oc3ccc(-n4cnnn4)cc3)CC2)cc1 | x | x | x | -24.6 | 2.0% | x
CC(=O)N1c2ccc(S(=O)(=O)N3CCCC3)cc2CC1C(=O)NCc1ccc(N(C)C)cc1 (stereo not given) | 6.57µM* | 2.1% | 2.7% | -34.5 | -12.0% | -13.2%
CCC(=O)Nc1ccc2nc(SCCOc3cccc(C)c3)sc2c1 | x | x | x | -63.5* | 7.1% | x
Cc1ccc(-c2cc(C(=O)N3CC(C)CC(C)C3)c3ccccc3n2)o1 (stereo not given) | u | 10.7% | -4.7% | 3.0 | 22.4µM* | u
CCn1cc(C(=O)NN)c(=O)c2cc(F)c(N3CCN(C)CC3)cc21 | 11.7µM* | -14.7% | -3.7% | 12.6 | 18.1% | u
COc1ccccc1CNC(=O)C(=O)NCC1CCCN1S(=O)(=O)c1cccs1 (stereo not given) | 0.0% | 24.0% | 1.4% | -5.8 | -18.7% | 11.7µM*
Cc1ccnc(SCC(=O)N2CCc3ccccc3C2)n1 | 2.2% | 5.3% | -1.3% | 5.4 | 31.6µM* | u
COc1ccc(CNC(=O)c2ccc(-c3c(C)noc3C)c3ccoc23)cc1OC | x | x | x | 45.6 | x | x
CC1(C)Cc2cccc(Oc3ccc(S(=O)(=O)N4CCCC4)cn3)c2O1 | u | u | -0.4% | -32.2 | 1.5% | 11.7µM*
O=C(Nc1nc2n(n1)C(c1ccc(Cl)cc1)CC(c1ccc(Cl)cc1)N2)c1ccco1 (stereo not given) | u | -15.4% | 3.1% | 20.6 | 5.2% | 10.4µM*
CN(C)S(=O)(=O)c1cccc(NC(=O)C2Cc3ccccc3CN2C(=O)c2ccco2)c1 (stereo not given) | u | -23.2% | 3.8% | 19.7 | 17.8µM* | u
C=CCOC(=O)C1=C[C@H](c2coc3ccccc3c2=O)C[C@H](OCCCCO)O1 | x | -13.6% | x | 9.5 | x | x
Cc1nc(S(=O)(=O)N2CCOCC2)c(C#N)c(C)c1Cl | u | -8.7% | 24.5% | -104.6* | 11.4% | u
COc1cc([N+](=O)[O-])ccc1NC(=O)CSc1n[nH]c(C(C)C)n1 | u | 0.8% | -0.7% | 2.2 | 20.6% | u
COCCn1c(C)c(C)c2c(NCCc3ccccc3)ncnc21 | 122.1% | u | -0.1% | -98.7* | -12.5% | 34.0%
COC(=O)c1ccc(C(=O)OC)c(NC(=O)N2CC3CCCN3c3ccccc32)c1 (stereo not given) | x | x | x | 26.1 | -6.8% | x
COc1ccc(-c2cc(C(F)(F)F)nc(SCC(=O)NCc3cccs3)n2)cc1 | u | -8.1% | -5.6% | u | 5.4% | 11.7µM*
Cc1c(Cl)ccc2c(C(=O)NCCN3CCCCC3)cc(-c3ccccn3)nc12 | u | 5.62µM* | -1.8% | -27.6 | -8.8% | u
COc1ccc(-c2ccc3c(c2)O[C@H](CN(C)C(=O)Nc2ccccc2F)[C@@H](C)CN([C@H](C)CO)S3(=O)=O)cc1 | x | x | x | -14.8 | x | x
SMILES | Pf growth 96h | HCV inh | SARS PLpro yeast | HCMV antiviral | Sm TGR block | Pf growth 48h
CCOc1ccccc1CNS(=O)(=O)c1ccc(-c2cnc(C3CC3)o2)cc1 | u | u | -5.2% | -69.0* | 7.3% | 3.6%
CCOC(=O)[C@H]1[C@H]2COc3cc(OC)ccc3[C@@H]2N2C(=O)CN(CCc3c[nH]c4ccccc34)C(=O)[C@@]12C | u | -11.4% | u | 27.2 | -22.1% | 7.38µM*
CC1(C(=O)O)CCN1C(=O)c1ccccc1F (stereo not given) | x | x | x | -1.1 | x | x
COC(=O)/C(=C(O)\C=C\c1ccccc1[N+](=O)[O-])c1nc2ccccc2[nH]1 | -9.7% | u | -1.1% | 48.7 | 10.8% | 0.0%
Cc1cc(C(=O)Nc2ccc(Cl)c(S(=O)(=O)N3CCOCC3)c2)c2ccccc2n1 | u | u | 1.6% | 3.6 | -8.8% | u
COc1ccc2oc(C(=O)NCc3ccccc3CN3CCCC3)c(C)c2c1 | u | u | 0.9% | -26.5 | -9.8% | 11.7µM*
CCN(CC)CCNC(=O)c1ccc2c(=O)n(C3CCCC3)c(=S)[nH]c2c1 | 3.3% | u | 3.6% | 10.5 | -3.8% | 2.33µM*
COc1cc2c(cc1OC)C1(Nc3c-2c(-c2ccccc2)nn3-c2ccccc2)C(=O)Nc2ccccc21 (stereo not given) | 174.5% | 12.6µM* | u | -14.6 | -17.5% | x
CCN(CC)S(=O)(=O)c1ccc(C(=O)C(C#N)c2ccccn2)cc1 (stereo not given) | 21.0% | 10µM* | 0.3% | u | 0.8% | u
CCCNc1nc(Nc2ccc(C)cc2)nc(N2CCCC2)n1 | 2.08µM* | 10µM* | -32.5% | x | 3.7% | x
Nc1[nH]c(C(=O)c2ccccc2)c(-c2ccncc2)c1C(=O)NC1CC1 | x | x | x | -10.4 | x | x
O=C(NCCCN1CCN(c2ccccc2F)CC1)c1ccc2nc(Cc3ccccc3)oc2c1 | x | x | x | -2.8 | -0.4% | x
Cc1ccccc1NC(=O)C(C)Sc1nnc(-c2ccncc2)n1CC1CCCO1 (stereo not given) | 10.1% | 1.9% | 1.4% | 25.5 | 3.4% | u
Cc1ccc(S(=O)(=O)N2CCN(C(=O)CNC(=O)c3ccc(Br)o3)CC2)cc1 | u | -0.4% | 4.2% | -25.3 | -9.1% | 7.4%
CCC(=NC1CCN(Cc2ccccc2)CC1)c1c(O)[nH]c(=O)[nH]c1=O | 5.22µM* | 7.7% | 8.8% | -1.9 | u | u
Cc1cc(C)c(S(C)(=O)=O)c(S(=O)c2ccc(Cl)cc2)n1 (stereo not given) | 101.6% | 6.4% | u | -3.5 | 10.4% | -3.1%
O=C(CC1(O)C(=O)Nc2cc(Cl)cc(Cl)c21)c1ccccc1O (stereo not given) | 19.2% | 25.1µM* | 6.1% | 15.4 | 1.1% | -1.5%
CC(=O)c1cccc(OCc2cc(C(=O)NCc3nc(C)c(C)s3)no2)c1 | -1.6% | x | -2.6% | 73.0 | -20.4% | -26.8%

Bioassay records from PubChem.
